Results on 40 molecules are retold here after PubChem BioAssay (NCI).

About 83,000 compounds went through this panel and 20% of them were active in at least one assay; those are over-represented in the sample as a whole.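 Results are percent growth after 48 hours of single-concentration exposure. 100 means growth as in untreated cells, lower positive values show inhibition; negative values down to -100 show cell death.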 A number with no mark means an inactive call.

The test system of this assay is NCI-H23 lung. Briefly: NCI-60 one-dose screen, 48 h (100 = growth as untreated, 0 = no growth, -100 = all killed). Conditions: 10 µM unless noted. The method, then:
Growth inhibition of the NCI-H23 human Non-Small Cell Lung tumor cell line is measured as a screen for anti-cancer activity. Cells are grown in 96 well plates and exposed to the test compound for 48 hours. Compounds are tested at a single concentration, which is 10^-5 M for most compounds. The reported endpoint is percent growth (GI% or GIPRCNT), where numbers from 0 - 100% represent growth inhibition, and numbers from -100% - 0 represent cell death. For example, a value of 40 represents 60% growth inhibition. A value of 0 means no net growth occurred over the course of the experiment. A value of -40 indicates 40% of cells at the beginning of the experiment died by the end of the experiment. A value of -100 means all cells are dead at the end of the experiment.
NCI-60 Human Tumor Cell Lines Screen was performed using the standard one-dose NCI protocol, which is described in more detail at https://dtp.cancer.gov/discovery_development/nci-60/default.htm.
Compounds with GIPRCNT values below 10 were considered active. Activity score was based on GIPRCNT using the following formula: […]
Score is 0 for GIPRCNT values of 100 or above, 50 for GIPRCNT values of 0, and 100 for GIPRCNT values of -100.
In the case of `Cc1ccc(S(=O)(=O)Oc2ccc(NC(=O)c3ccc(Cl)cc3)cc2)cc1`, the growth is 102%.

On to `O=c1c2cc(F)ccc2sc2c(NCCCNCCO)nc3ccccc3c12`, for which the growth is 66.9%.

Take `O=C(Nc1ccc(Cl)cc1F)c1ccccc1O`: the growth is 17%.

As for `O=c1ccc(N=Nc2ccccc2)ccc1Cl`, the growth is 16.4%.

For `COc1ccc2nc(NC(=O)c3cccnc3Nc3ccc(S(N)(=O)=O)cc3)sc2c1`, the growth was 105%.

For `CCn1cnc2c1c(=O)[nH]c(=O)n2CC1CCC(CNS(=O)(=O)c2ccc(OC3CCOCC3)c(F)c2)CC1` (stereo not given), the growth is 57.5%.

Regarding `COc1cc(C2CC(c3ccc(SC)cc3)=NN2C(C)=O)cc(OC)c1OC` (stereo not given), the growth is 70.5%.

For the molecule `Oc1ccc(C#CCOc2ccccc2)cc1CNCCN(Cc1ccccn1)Cc1ccccn1`, the growth is 16.7%.

As for `N/C(=N\c1nc2ccccc2s1)NC(=O)Nc1cccc2ccccc12`, the growth is 29.6%.

In the case of `CCOC(=O)c1cn2ncnc(Oc3ccc(NC(=O)NCCN(CC)CC)c(Cl)c3)c2c1C`, the growth was 76.6%.

As to `COc1cc(C(=O)c2cnc(-c3cccc4[nH]ccc34)[nH]2)cc(OC)c1OC`, the growth is 26.4%.

As to `NCCNc1nc2ccccc2c2c(=O)c3cccc(F)c3sc12`, the growth is 70%.

For `C[C@H](C(=O)Nc1ccc(S(N)(=O)=O)cc1)S(=O)(=O)c1ccccc1`, the growth was 94.3%.

As to `COc1cccc(Cc2nn3cc(-c4ccccc4)nc3s2)c1`, the growth was 97.4%.

Turning to `N#CC1=C(N)Oc2c(sc3c(Br)cccc23)C1c1ccc(Br)cc1` (stereo not given), the growth was 20.4%.

In the case of `Cc1nc2ccccc2c(/C=C/c2ccc(Cl)cc2)c1C(=O)/C=C/c1cccs1`, the growth was 67.8%.

For the molecule `CNCCCNc1nc2ccccc2c2c(=O)c3cc(OC)ccc3sc12`, the growth is 79.6%.

For the molecule `Cc1ccc2c(-c3cc(-c4ccccc4)nc(N)c3C#N)cc(=O)oc2c1`, the growth was 102%.

`Nc1nn(C(=O)Nc2ccc(Cc3ccccc3)cc2)c2ccc(Cl)cc12`: the growth was 70.1%.

Turning to `CCc1ccc2nc(NC(=O)Cc3csc(NC(=O)c4ccco4)n3)sc2c1`, the growth is 85.1%.

For the molecule `Cc1nc(/N=C(\N)NC(=O)Nc2ccccc2Cl)sc1C`, the growth was 42.6%.

On to `COc1ccc(-c2nn(C(=O)c3cc(OC)c(OC)c(OC)c3)c3cc(N)ccc23)cc1`, for which the growth is 34.1%.

As to `COc1cc(/C=C/c2c(C(C)=O)c(C)nc3ccccc23)cc(OC)c1OC`, the growth is 52.8%.

On to `COc1ccccc1/C=C1\Oc2cc(OCCN3CCC(Cc4ccccc4)CC3)ccc2C1=O`, for which the growth was 93.9%.

As for `CNc1nc2c(s1)C(c1cccc(F)c1)CC(=O)N2` (stereo not given), the growth was 100%.

Turning to `CNC(=O)c1[nH]cc(-c2ccccc2)c1-c1cc(OC)c2c(c1OC)OCO2`, the growth was 104%.

As to `CCCCOc1ccc(/C=N/NC(N)=S)cc1`, the growth is 87.6%.

Take `CCOC(=O)/C(C#N)=C\Nc1ccc2ncnc(Nc3ccc(Cl)cc3Cl)c2c1`: the growth is 99.5%.

For the molecule `COc1cccc(-c2nn(-c3ccccc3)cc2-c2ccnc(N3CCOCC3)c2)c1`, the growth was 82.4%.

Regarding `O=[N+]([O-])c1ccccc1NCSc1ccc(Cl)cc1`, the growth was 91.2%.

Turning to `CC1(C)C2CC1C1(/C=N\Nc3ccccc3)C(C2)C(C#N)(C#N)C1(C#N)C#N` (stereo not given), the growth was 85.1%.

Take `CC([C@H]1CCC2C3CCC4C(=O)C(NC=O)=CC[C@]4(C)C3CC[C@@]21C)N(C)C` (stereo not given in full): the growth was 44.2%.

Turning to `C=C1C(=O)O[C@H]2[C@H]1CC/C(COC(=O)CCSSCCC(=O)OC/C1=C/CC[C@@]3(C)O[C@H]3[C@H]3OC(=O)C(=C)[C@@H]3CC1)=C\CC[C@@]1(C)O[C@@H]21`, the growth was 26.4%.

Turning to `N#C/C(=C\c1ccc(F)cc1)n1nc2cccc(F)c2n1`, the growth was 56.7%.

As to `O=C(N=c1oc2ccccc2cc1-c1cc2ccccc2[nH]1)Nc1ccc(Cl)cc1`, the growth is 86.2%.

As to `Cc1cc(Cl)ccc1NS(=O)(=O)c1ccc(-c2cnc(C3CC3)o2)cc1`, the growth was 31.1%.

As for `CCCCCCCCCCCCCCCCCC1OCC(COC(=O)O[C@]2(CC)C(=O)OCc3c2cc2n(c3=O)Cc3cc4ccccc4nc3-2)O1` (stereo not given in full), the growth is 75.4%.

Consider `COc1ccc(NC2=C(Br)C(=O)C(C)=C(C)C2=O)cc1`, for which the growth is 79.7%.

Consider `CC(=O)CC[C@H]1C(=O)N[C@@H](C(C)C)C(=O)N[C@@H](Cc2cc(O)cc(F)c2)C(=O)N2CCC[C@H](N2)C(=O)O[C@H](/C(C)=C/C=C/C(=O)OC(C)(C)C)C/C=C/C=C/[C@H](O)[C@H](C)[C@H]1O`, for which the growth was 42.2%.

On to `Cc1cc(C)c(-c2c(N)cc(Br)cc2Br)c(N)c1`, for which the growth was 70.9%.
